Screens: PubChem, National Center for Advancing Translational Sciences (NCATS)
A selection: hits, their analogues and other compounds. The true share with any hit is near 6.7%.
KB-V1 MDR tox = qHTS assay for MDR1-selective chemotherapeutics: Primary screen using the drug-selected MDR subline cells KB-V1; KB-V1 MDR cells viability, CellTiter-Glo, 72 h; Potency, µM (titrated, usually from 46.1 µM), most hits filed as cytotoxic; actives 3.4% (n = 400,000); note: nearly all actives have a fitted effect of over 60% in size
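Drug-selected KB-V1 cells, grown in DMEM lacking phenol red with 10% FBS, receive compound titrations; after three days at 37 degrees C, surviving cell ATP is quantified by CellTiter-Glo luminescence and responses normalized and curve-fitted.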
PINK1 modulator = A Quantitative High throughput Screen to Identify Chemical Modulators of PINK1 Expression; PINK1 immunofluorescence, high-content cytometry, 24 h; Potency, µM (titrated, usually from 76.6 µM), most hits filed as activators; actives 0.2% (n = 410,000); active = well fitted activation curve with a large enough effect; inconclusive = small, poorly fitted or top-dose-only effect; cell line not stated here; note: nearly all actives have a fitted effect of over 65% in size
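Measures PINK1 amount and localization on or inside mitochondria by immunofluorescence. Stable cells get compounds at 5 concentrations for 24 hours before fixation and staining; CCCP controls included.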
SW480 rerep = A quantitative high throughput screen for small molecules that induce DNA re-replication in SW480 colon adenocarcinoma cells | Potency, µM (series often up to 46.1 µM), most hits filed as activators | SW480 DNA re-replication, Hoechst DNA content imaging, 48 h | AID 624297, 2012 | actives 1.8% (n = 340,000); note: nearly all actives have a fitted effect of over 55% in size
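Hoechst fluorescence of nuclei (405 nm excitation, 500-530 nm emission) measured by plate-scanning imager after 48 hr compound exposure at 37 C; re-replication scored as increased number of nuclei with elevated intensity.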
KB-3-1 tox = qHTS assay for MDR1-selective chemotherapeutics: Primary screen using the parental adenocarcinoma cell KB-3-1 | Potency, µM (highest dose often 46.1 µM), hits mostly cytotoxic | actives 1.4% (n = 400,000) | KB-3-1 viability, CellTiter-Glo ATP luminescence, 72 h; note: nearly all actives have a fitted effect of over 60% in size
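Parental KB-3-1 adenocarcinoma cells in phenol-red-free DMEM with 10% FBS were pin-treated with compounds at several concentrations, incubated 72 h at 37 °C, and viability read by CellTiter-Glo luminescence; concentration-effect curves were fitted after normalization.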
MCF10A rereplic = A quantitative high throughput screen for small molecules that induce DNA re-replication in MCF 10a normal breast cells; Potency, µM (doses to about 46.1 µM), most hits filed as activators; MCF 10A DNA re-replication, Hoechst nuclear intensity, 48 h; actives 2.9% (n = 350,000); note: nearly all actives have a fitted effect of over 50% in size
Each line names hits and unclear results; the compound was inactive in the other large screens. Unless noted, calls come from the whole dose curve; as a rule, active = well fitted curve in the direction sought with a large enough effect; inconclusive = small, poorly fitted or top-dose-only effect, or another doubt; inactive = no such curve, though single readings can be large; an effect the other way counts as inactive or inconclusive.

COc1ccc2cc(C(c3nnnn3CCc3ccccc3)N3CCCC(C)C3)c(=O)[nH]c2c1 (configuration not stated)	KB-V1 MDR tox 18.4µM (no result: PINK1 modulator)
CN(C)S(=O)(=O)Oc1ccsc1C(=O)Nc1ccc(Cl)c(Cl)c1	KB-V1 MDR tox inconclusive, MCF10A rereplic inconclusive
CC(=O)O[C@H]1C(=O)[C@@]2(C)[C@H]([C@H](OC(=O)c3ccccc3)[C@]3(O)C[C@H](OC(=O)[C@H](O)C(NC(=O)c4ccccc4)c4ccccc4)C(C)=C1C3(C)C)[C@]1(OC(C)=O)CO[C@@H]1C[C@@H]2O (some centres not stated)	KB-V1 MDR tox inconclusive, SW480 rerep 0.065µM, KB-3-1 tox 0.0092µM, MCF10A rereplic inconclusive
Cc1cc2oc(C(=O)Nc3c(C)n(C)n(-c4ccccc4)c3=O)cc(=O)c2cc1C	none (no result: SW480 rerep, MCF10A rereplic)
CCC(Sc1nc2c(c(=O)[nH]1)CCC2)C(=O)Nc1cccc(OC)c1 (configuration not stated)	KB-V1 MDR tox 16µM
CCOc1c(Cl)cc(CNc2ccc(N3CCCC3)cc2)cc1OC	SW480 rerep 10µM, KB-3-1 tox inconclusive, MCF10A rereplic inconclusive
CCCn1c(=O)c2c(nc3n2CCCN3CCc2ccccc2)n(C)c1=O	KB-V1 MDR tox inconclusive
C=CCn1c(-c2cccn(Cc3ccc(Cl)cc3Cl)c2=O)n[nH]c1=S	KB-V1 MDR tox 15µM, KB-3-1 tox inconclusive
O=C(NNC1=C(C(=O)C(F)(F)F)CCC1)c1ccc(Br)cc1	SW480 rerep 9.2µM, MCF10A rereplic inconclusive
Cc1cc2nnc(SCC(=O)NCc3ccco3)n2c2ccccc12	SW480 rerep 18.4µM, KB-3-1 tox 5.8µM, MCF10A rereplic inconclusive
CCc1nnc(NC(=O)C2Cc3ccccc3CN2S(=O)(=O)CC)s1 (configuration not stated)	none
O=S(=O)(c1cccc(Cl)c1)n1c(/C=C/c2ccccc2Cl)nc2ccccc21	none (no result: KB-V1 MDR tox, SW480 rerep, KB-3-1 tox, MCF10A rereplic)
Cc1cccn2c(=O)c3cc(C(=O)NCCN4CCOCC4)c(=N)n(Cc4ccc(F)cc4)c3nc12	KB-V1 MDR tox inconclusive, SW480 rerep inconclusive, KB-3-1 tox 16.4µM, MCF10A rereplic 2.31µM
O=C1/C(=C/c2ccco2)SC(=S)N1C1CCS(=O)(=O)C1 (configuration not stated)	none
O=C(C[C@H]1CC[C@@H]2[C@H](COC[C@H](O)CN2C(=O)c2cnccn2)O1)NCc1ccc(Cl)cc1	none (no result: PINK1 modulator, SW480 rerep, MCF10A rereplic)
COc1cc(Br)cc(C=Nc2cccc(C(F)(F)F)c2)c1O	KB-3-1 tox inconclusive, MCF10A rereplic 21µM
CN1CCN(C(=O)c2ccc(S(=O)(=O)N(C)c3ccccc3)cc2)CC1	none (no result: SW480 rerep, MCF10A rereplic)
CCOC(=O)c1sc(N)c(C(=O)Nc2ccccc2OC)c1C	KB-V1 MDR tox 10µM, SW480 rerep 16µM, KB-3-1 tox inconclusive, MCF10A rereplic 10µM
O=C(Nc1nc(COc2ccccc2)cs1)C12CC3CC(CC(C3)C1)C2	MCF10A rereplic 8.2µM
COc1cc(=O)n2c(c1C(=O)N(C)Cc1nonc1C)CCN(Cc1c(F)cccc1F)CC2	none (no result: KB-V1 MDR tox, SW480 rerep, KB-3-1 tox, MCF10A rereplic)
CC1CCN(Cc2c(O)ccc3c(=O)c(-c4nc5ccccc5s4)c(N)oc23)CC1	KB-V1 MDR tox inconclusive
CN=c1sc2ccccc2n1CC(O)COc1ccccc1 (configuration not stated)	KB-V1 MDR tox 15µM
CCOc1ccc(CNC(=O)c2cc3c(s2)-c2ccccc2OC3)cc1	none (no result: SW480 rerep, MCF10A rereplic)
CN1C[C@@H]2[C@@H]3C(=O)N(Cc4ccccc4)C(=O)[C@@H]3[C@](Cc3ccccc3)(C1=O)N2C(=O)c1ccc(C(F)(F)F)cc1	KB-V1 MDR tox inconclusive
COc1ccc(NC(=S)NCCC2=CCCCC2)cc1OC	none
Cc1ccc(C(=O)C2CCN(CC(=O)Nc3ccc4c(c3)OCCO4)CC2)cc1	KB-V1 MDR tox 11.6µM
COc1cccc(CNC(=O)Cc2ccc(-n3c(=O)[nH]c4ccccc4c3=O)cc2)c1	KB-V1 MDR tox inconclusive, PINK1 modulator inconclusive, SW480 rerep inconclusive, KB-3-1 tox 4.1µM, MCF10A rereplic inconclusive
Cc1ccc(C)c(CN2C(=O)c3ccccc3Sc3ccc(C(=O)NCc4ccco4)cc32)c1	none (no result: KB-V1 MDR tox, SW480 rerep, KB-3-1 tox, MCF10A rereplic)
O=c1c2ccccc2c(-c2ccc(O)cc2)nn1-c1cccc(C(F)(F)F)c1	KB-V1 MDR tox 13µM, SW480 rerep inconclusive, KB-3-1 tox inconclusive, MCF10A rereplic inconclusive
CC(C)CC(=O)N1CCN(c2ccc([N+](=O)[O-])cc2Cl)CC1	none
COc1cc(Cl)c(CNC[C@H]2O[C@@H](n3cnc4c(=O)[nH]c(N)nc43)[C@H](O)[C@@H]2O)c(Cl)c1O	none (no result: SW480 rerep, MCF10A rereplic)
COc1ccccc1CCNC(=O)C(=O)NCC1CCCN1S(=O)(=O)c1ccccc1 (configuration not stated)	KB-V1 MDR tox 20.6µM, SW480 rerep inconclusive, MCF10A rereplic inconclusive
Cc1ccc(NNC(=O)c2snnc2C)cc1Cl	SW480 rerep 2.31µM
Fc1ccc2[nH]c3c(N4CCc5ccccc5C4)ncnc3c2c1	KB-V1 MDR tox 6.5µM, KB-3-1 tox inconclusive, MCF10A rereplic inconclusive
CCCCc1ccc(C2C3=C(CC(C)(C)CC3=O)NC3=C2C(=O)c2ccccc23)cc1 (configuration not stated)	KB-V1 MDR tox 16.4µM, KB-3-1 tox inconclusive
CC(C)(C)NC(=S)N/N=C\c1ccc(-c2ccc([N+](=O)[O-])cc2)o1	SW480 rerep 20.6µM, KB-3-1 tox inconclusive, MCF10A rereplic 16.4µM
Cc1ccccc1C(=O)NC(=S)N(C)C1CCCCC1	SW480 rerep inconclusive
CCCc1c(-c2ccc(Cl)cc2)ncn1Cc1cccc(-c2ccccc2)c1	KB-V1 MDR tox inconclusive, KB-3-1 tox 16µM (no result: PINK1 modulator, SW480 rerep, MCF10A rereplic)
CCCOc1cccc(C2C(C(=O)c3ccc(C)o3)=C(O)C(=O)N2c2nc(C)c(C(C)=O)s2)c1 (configuration not stated)	KB-V1 MDR tox inconclusive, SW480 rerep inconclusive, MCF10A rereplic 23.1µM
COc1ccc(C(=O)NCC2Cc3cccc(-c4cncnc4)c3O2)c(OC)c1OC (configuration not stated)	none (no result: KB-V1 MDR tox, SW480 rerep, KB-3-1 tox, MCF10A rereplic)
CCCC(=O)NC(=S)Nc1ccc(S(=O)(=O)N2CCc3ccccc32)cc1	none
Cc1ccc(-n2c(SCC(=O)NCc3ccco3)nnc2-c2cccnc2)c(C)c1	KB-V1 MDR tox 20.6µM
COc1ccc(Cc2c(-c3ccco3)nc3ccc(Cl)cn23)c(C)c1	none (no result: SW480 rerep, MCF10A rereplic)
COc1ccc(CCNC(=O)CCn2c(=O)c3ccccc3n(CC(=O)Nc3ccccc3F)c2=O)cc1OC	KB-3-1 tox inconclusive (no result: SW480 rerep, MCF10A rereplic)
O=C(CCc1nc2ccccc2c(=O)[nH]1)Nc1cc(Cl)ccc1N1CCCC1	KB-V1 MDR tox 15µM
Cn1c(=O)n(Cc2ccccc2)c(=O)c2c1nc1n2CCN1Cc1ccco1	SW480 rerep inconclusive, MCF10A rereplic 0.73µM
Cn1c(-c2cccc(F)c2)nc2c1c(=O)[nH]c(=O)n2Cc1ccccc1	none
